We go through 7 compounds from PubChem BioAssay (NCI).

Structures are written as SMILES. Compounds without any hit were thinned out: in the full panel of roughly 83,000, 20% have a hit.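 Results are percent growth after 48 hours of single-concentration exposure. 100 means growth as in untreated cells, lower positive values show inhibition; negative values down to -100 show cell death.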 Unmarked numbers belong to inactive results. Active and inactive are the calls of the source. How the source made its calls: active means growth percent below 10; inactive means the rest.

Test systems include NCI-H23 lung; NCI-H226 lung; NCI-H322M lung; HOP-62 NSCLC; NCI-H460 lung; HOP-92 NSCLC; NCI-H522 lung; A549/ATCC NSCLC; 786-0 renal; COLO 205 colon; DU-145 prostate; K-562 leukemia; MALME-3M melanoma; MDA-MB-231 breast; RXF 393 renal; SF-268 CNS; SF-295 CNS; SF-539 CNS; UACC-257 melanoma; M14 melanoma.
Assay in all cases: NCI-60 one-dose screen, 48 h (100 = growth as untreated, 0 = no growth, -100 = all killed)
Settings in all cases: 10 µM unless noted

In the case of `CO[C@@H](C)Cn1c(=O)n(C)c2cnc3ccc(-c4cncc(C(C)(C)O)c4)cc3c21`, the growth in the assay with NCI-H23 lung was -2.1% (active); with NCI-H226 lung it was -12.7% (active); in the assay with NCI-H322M lung, -15.2% (active); with HOP-62 NSCLC it was -14.5% (active); in the assay on NCI-H460 lung, 5.83% (active); with HOP-92 NSCLC, -24% (active). Also, the growth with NCI-H522 lung is 3.46% (active); in the assay with A549/ATCC NSCLC it was -11.7% (active); in the assay with 786-0 renal it was -11.1% (active); with COLO 205 colon, -24.6% (active); with DU-145 prostate, 13%; in the assay with K-562 leukemia it was 14.8%. For the same compound, the growth in the assay with MALME-3M melanoma was -36% (active); with MDA-MB-231 breast it was 6.56% (active); with RXF 393 renal, -47.2% (active); in the assay on SF-268 CNS it was 7.58% (active); in the assay on SF-295 CNS, -39.6% (active); in the assay on SF-539 CNS, -39.5% (active). Also, the growth in the assay with UACC-257 melanoma is -16.6% (active); in the assay on M14 melanoma it was 3.8% (active).

With `Cc1cc(N(CCNc2ccnc3cc(Cl)ccc23)Cc2ccc3c(c2)OCO3)nc(N2CCN(C)CC2)n1`, the growth was 56.6% in the assay with NCI-H23 lung; 75.7% in the assay with NCI-H226 lung; 41.5% with NCI-H322M lung; 0.334% (active) in the assay on HOP-62 NSCLC; 18.2% with NCI-H460 lung; -10.2% (active) with HOP-92 NSCLC. For the same compound, the growth in the assay on NCI-H522 lung was 7.7% (active); with A549/ATCC NSCLC it was 26%; with 786-0 renal it was -6.41% (active); in the assay on COLO 205 colon, -67.1% (active); in the assay on DU-145 prostate, 38.2%; in the assay with K-562 leukemia it was -59.1% (active). Further, the growth in the assay on MALME-3M melanoma was -71.6% (active); in the assay with MDA-MB-231 breast, 4.9% (active); in the assay on RXF 393 renal, -45.7% (active); in the assay with SF-268 CNS, 29.3%; in the assay on SF-295 CNS, -66.4% (active); with SF-539 CNS, -80.9% (active). In addition, in the assay with M14 melanoma, the growth is -79.6% (active).

In the case of `CCN(CC)CCN1C(=O)c2cccc3c(-c4ccc5c(c4)ncn5C4CCCCC4)ccc(c23)C1=O`, the growth in the assay on NCI-H23 lung is 20.2%; in the assay with NCI-H226 lung, -29.9% (active); with NCI-H322M lung it was 43.2%; in the assay with HOP-62 NSCLC it was 8.72% (active); with NCI-H460 lung it was -30.9% (active); in the assay on HOP-92 NSCLC, -7.68% (active). In addition, the growth in the assay on NCI-H522 lung was 21.3%; in the assay on A549/ATCC NSCLC, 18.8%; in the assay on 786-0 renal, -46.1% (active); in the assay on COLO 205 colon it was -20.4% (active); in the assay on DU-145 prostate it was 28.4%; in the assay with K-562 leukemia it was -14.2% (active). Further, the growth in the assay with MALME-3M melanoma is -74.5% (active); with MDA-MB-231 breast, 11.8%; in the assay on RXF 393 renal, -11.4% (active); in the assay on SF-268 CNS, 39.9%; in the assay with SF-295 CNS it was -41.7% (active); in the assay with SF-539 CNS, -76.2% (active). Moreover, the growth in the assay with UACC-257 melanoma is -15% (active); with M14 melanoma, -62.8% (active).

As to `O=C(Cn1c(=O)ccn(CCCCCCCCOc2ccc(Br)cc2)c1=O)Nc1ccc(Oc2ccc(Cl)cc2)cc1`, the growth with NCI-H23 lung is 47.8%; with NCI-H226 lung it was 56.6%; in the assay on NCI-H322M lung, 102%; in the assay with HOP-62 NSCLC it was 67.1%; in the assay with NCI-H460 lung, 56.8%; in the assay on HOP-92 NSCLC, 22.4%. For the same compound, the growth was 44.6% with NCI-H522 lung; 54.4% in the assay on A549/ATCC NSCLC; 65.7% in the assay with 786-0 renal; 76.7% in the assay on COLO 205 colon; 73.7% with DU-145 prostate; 40.5% in the assay with K-562 leukemia. The growth is 69.8% in the assay with MALME-3M melanoma; 66.6% with MDA-MB-231 breast; 79.8% in the assay on RXF 393 renal; 71.1% in the assay with SF-268 CNS; 52.9% in the assay with SF-295 CNS; 61.9% in the assay with SF-539 CNS. The growth with M14 melanoma is 70.1%.

`N#Cc1cc2[nH]c3ccc(OC(F)(F)F)cc3c2oc1=O`: the growth in the assay on NCI-H23 lung was 83.7%; in the assay with NCI-H226 lung, 82.4%; in the assay with NCI-H322M lung, 93.5%; in the assay with HOP-62 NSCLC it was 56.6%; in the assay with NCI-H460 lung, 87.6%; with HOP-92 NSCLC it was 104%. For the same compound, the growth with NCI-H522 lung was 42.4%; with A549/ATCC NSCLC, 91.3%; in the assay on 786-0 renal it was 93.9%; in the assay with COLO 205 colon, 86.8%; in the assay with DU-145 prostate, 99.4%; in the assay with K-562 leukemia, 28.8%. Besides, the growth in the assay with MALME-3M melanoma is 79.6%; in the assay on MDA-MB-231 breast, 84.6%; with RXF 393 renal, 76.8%; in the assay on SF-268 CNS it was 75.5%; with SF-295 CNS, 80.3%; in the assay with SF-539 CNS, 90%. Further, the growth in the assay with M14 melanoma was 68.4%.

Regarding `Clc1ccc2c(NCCNc3nc(N4CCCC4)nc4ccccc34)ccnc2c1`, the growth in the assay on NCI-H23 lung is 11.4%; in the assay with NCI-H226 lung it was -31.2% (active); in the assay on NCI-H322M lung it was -7.37% (active); in the assay on HOP-62 NSCLC, -47.2% (active); with NCI-H460 lung it was -23.6% (active); in the assay with HOP-92 NSCLC, -1.92% (active). Further, the growth in the assay with NCI-H522 lung is -48% (active); with A549/ATCC NSCLC it was -4.72% (active); with 786-0 renal, -77.4% (active); with COLO 205 colon, -81.4% (active); in the assay on DU-145 prostate it was 5.1% (active); with K-562 leukemia, -24.9% (active). Moreover, the growth was -69.6% (active) in the assay with MALME-3M melanoma; -60.7% (active) in the assay on MDA-MB-231 breast; -56.9% (active) in the assay on RXF 393 renal; 16.2% in the assay on SF-268 CNS; -73.1% (active) in the assay with SF-295 CNS; -92.6% (active) in the assay with SF-539 CNS. Moreover, the growth with M14 melanoma is -71.5% (active).

Regarding `CN(C)C1CCN(C(=O)c2ccc(NC(=O)Nc3ccc(-c4nc(N5CCOCC5)nc(N5CCOCC5)n4)cc3)cc2)CC1`, the growth in the assay on NCI-H23 lung is 8.52% [2.5 µM] (active); in the assay with NCI-H226 lung, -18.2% [2.5 µM] (active); with NCI-H322M lung, -30.3% [2.5 µM] (active); in the assay with HOP-62 NSCLC, -21.5% [2.5 µM] (active); in the assay on NCI-H460 lung it was 6.4% [2.5 µM] (active); in the assay with HOP-92 NSCLC it was -32% [2.5 µM] (active). Further, the growth in the assay with NCI-H522 lung is 8.88% [2.5 µM] (active); in the assay with A549/ATCC NSCLC it was -25.2% [2.5 µM] (active); in the assay with 786-0 renal, -10.7% [2.5 µM] (active); in the assay with COLO 205 colon, -31.4% [2.5 µM] (active); with DU-145 prostate, 2.99% [2.5 µM] (active); in the assay on K-562 leukemia, 14.4% [2.5 µM]. In addition, the growth with MALME-3M melanoma was -34.1% [2.5 µM] (active); in the assay on MDA-MB-231 breast, 17.2% [2.5 µM]; in the assay on RXF 393 renal, -40.4% [2.5 µM] (active); with SF-268 CNS, 10.6% [2.5 µM]; with SF-295 CNS, -31.1% [2.5 µM] (active); in the assay with SF-539 CNS, -53% [2.5 µM] (active). Besides, the growth in the assay with UACC-257 melanoma is -40% [2.5 µM] (active); in the assay with M14 melanoma, 7.46% [2.5 µM] (active).
